Assay results: PubChem BioAssay (Tox21)
Calls of active or inactive are those of the source. Entries that show only a call come without a potency. The call rests on the fitted dose curve; in most records, active means well fitted curve in the direction sought with a large enough effect in the repeat runs; inconclusive means weak or mixed curves; inactive means flat fitted curve, though single readings scatter.

Test: qHTS assay to test for compound auto fluorescence at 590 nm (red) in HEK293 cells (AID 720679)
Settings: red autofluorescence 540/590 nm; series mostly up to 91.3 µM
From the text: National Center for Advancing Translational Sciences [NCATS]
NIH Chemical Genomics Center [NCGC]
U.S. Environmental Protection Agency [EPA]
National Institutes of Environmental Health Sciences [NIEHS]
National Toxicology Program [NTP]
U.S. Food and Drug Administration [FDA]
Compound auto fluorescence often interferes with screening of the compound library against various biological targets and signaling pathways. Some of these compounds may have fluorophoric properties. Such properties may interfere with the assay outputs resulting in false positives and/or negatives. To decrease such complications and ensure the compound activities are relevant in terms of biological response, the Tox21 10K compound library was screened for auto fluorescence.
From the fluorophores used as reporter signals in our screening assays, the auto fluorescence equivalencies of compounds against three fluorophores have been evaluated: Triamterene, Fluorescein and Rose Bengal sodium for blue, green and red fluorescence, respectively. The fluorescence intensities were measured using Excitation/Emission wavelengths at 405/460nm, 485/535nm and 540/590nm for blue, green and red labels, respectively. This assay includes the red fluorescence data.
Tox21 Assay Protocol Summary:
2,000 HEK293 cells in 5 uL of culture medium containing 10% dialyzed FBS per well were dispensed into black wall/clear bottom 1536-well plates using a Multidrop Combi Dispenser (Thermo Scientific). The assay plates were incubated for 4-5 hr at 37C to allow cell attachment to the well bottom, followed by the transfer of 23 nL compound or DMSO vehicle by a pintool work station (Kalypsys, San Diego, CA). After the assay plates were incubated overnight at 37C and 5% CO2, fluorescence intensities in the assay plates were measured by an Envision (PerkinElmer, Shelton, CT) plate reader using three labels for measuring blue, green and red fluorescence at […] 460, 535 and 590nm respectively.

SMILES	Potency	fluorescence, % of fluorescent control
O=C(O)c1ccc(Cl)c(Cl)c1	inactive	–
CC(C)OC(=O)c1cc2c(OCC(O)CNC(C)(C)C)cccc2[nH]1 (stereo not given)	inactive	–
COC(=O)C1=C(C)NC(C)=C(C(=O)OCC(C)C)C1c1ccccc1[N+](=O)[O-] (stereo not given)	inactive	–
O=Cc1cc(O)ccc1Br	inactive	–
CCCCCOC(=O)CCCC	inactive	–
O=C(Nc1cccc(Cl)c1)OCC#CCCl	inactive	–
NC(=O)N1C(=O)C(C(=O)c2cc(Cl)cs2)c2cc(F)c(Cl)cc21 (stereo not given)	inactive	–
NC(=O)CC[C@@H]1NC(=O)[C@H](Cc2ccccc2)NC(=O)[C@H](Cc2ccc(O)cc2)NC(=O)CCSSC[C@@H](C(=O)N2CCC[C@H]2C(=O)N[C@@H](CCCN=C(N)N)C(=O)NCC(N)=O)NC(=O)[C@H](CC(N)=O)NC1=O	inactive	–
[Cl][Au]([Cl])[Cl]	inactive	–
Oc1ccc2cc(SSc3ccc4cc(O)ccc4c3)ccc2c1	inactive	–
CCC(N)(CO)CO	inactive	–
[Cl][Bi]([Cl])([c]1ccccc1)([c]1ccccc1)[c]1ccccc1	inactive	–
CCCCCCCC[P+](CCCCCCCC)(CCCCCCCC)CCCCCCCC	inactive	–
CCCCCCCCNC(C)C(O)c1ccc(SC(C)C)cc1 (stereo not given)	inactive	–
CO[Si](CCCNc1ccccc1)(OC)OC	inactive	–
O=C(NOCC1CC1)c1ccc(F)c(F)c1Nc1ccc(I)cc1Cl	inactive	–
Cc1c(C)c2c(c(C)c1OC(=O)CCC(=O)O)CC[C@@](C)(CCC[C@H](C)CCC[C@H](C)CCCC(C)C)O2	inactive	–
Oc1ccc(C2(c3ccc(O)cc3)CC3CC2C2CCCC32)cc1 (stereo not given)	inactive	–
O=C(OCC1CO1)C1CCCCC1C(=O)OCC1CO1 (stereo not given)	inactive	–
O=c1cc(-c2ccc(O)cc2)oc2cc(O)cc(O)c12	inactive	–

SMILES	Potency	fluorescence, % of fluorescent control
CCc1cc(SCc2sc(-c3ccc(C(F)(F)F)cc3)nc2CN2CCN(c3ccc(OC)cc3)CC2)ccc1OCC(=O)O	inactive	–
CCCCC(CC)COP(=O)(O)OCC(CC)CCCC (stereo not given)	inactive	–
CN(C)c1ccc(SC#N)cc1	inactive	–
COc1cc(/C=C/C(=O)O[C@H]2CC[C@]34C[C@]35CC[C@]3(C)[C@@H]([C@H](C)CCC=C(C)C)CC[C@@]3(C)[C@@H]5CC[C@H]4C2(C)C)ccc1O	inactive	–
CCCCN1CCCC[C@H]1C(=O)Nc1c(C)cccc1C	inactive	–
CC(=O)N1CCN(c2ccc(OC[C@H]3CO[C@](Cn4ccnc4)(c4ccc(Cl)cc4Cl)O3)cc2)CC1	inactive	–
Cc1cccc2c1cc1ccc3cccc4ccc2c1c34	inactive	–
CCCC1O[C@@H]2C[C@H]3[C@@H]4CCC5=CC(=O)C=C[C@]5(C)[C@H]4[C@@H](O)C[C@]3(C)[C@]2(C(=O)CO)O1 (stereo not given in full)	inactive	–
CCOC(=O)c1nc(C(Cl)(Cl)Cl)n(-c2ccc(Cl)cc2Cl)n1	inactive	–
CC(C)(C)CC(C)(C)c1ccc(O)c(Cc2ccc(Cl)cc2Cl)c1	inactive	–
C=CC(=O)OCC(CO)(COCC(COC(=O)C=C)(COC(=O)C=C)COC(=O)C=C)COC(=O)C=C	inactive	–
Cc1ccc(O)c(C(C)(C)C)c1	inactive	–
c1ccc(CSCc2ccccc2)cc1	inactive	–
c1cc(C(c2ccc(OCC3CO3)cc2)c2ccc(OCC3CO3)cc2)ccc1OCC1CO1 (stereo not given)	inactive	–
CCCC/C=C/CCCCO	inactive	–
CC(NN)c1ccccc1 (stereo not given)	inactive	–
CC(C)(C)C(=O)OCOC(=O)[C@@H]1N2C(=O)[C@@H](NC(=O)[C@H](N)c3ccccc3)[C@H]2SC1(C)C	–	0.201% [at 18.6 µM] (inactive)
Cc1cc(O)c2ccccc2c1O	inactive	–
CCCCC(CC)COC(=O)c1ccccc1C(=O)O (stereo not given)	inactive	–
O=C(Nc1cccc(C(F)(F)F)c1)c1cc(Br)cc(Br)c1O	inactive	–
